# Screening data from PubChem BioAssay.
# Rows were chosen to be rich in hits. Some 11% of all compounds tested hit in one or more screens of this group.
# CBFb-RUNX1 inh: CBF-beta/RUNX1 interaction disruption | Q01196+Q13951 | AID 1477 | AlphaScreen CBFb-His/RUNX1-biotin binding, biochemical | Potency, µM (highest dose often 59.8 µM), for inactives: top-dose activity, negative = inhibition, most hits filed as inhibitors | 230,000 tested, under 10 active; further: % of control where 0% means no effect
#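 Interaction loss through any mechanism counts as activity. Pre-formed complex of His-CBF-beta and biotin-RUNX1 (30 nM apiece) is incubated with compound 15 min, then with 50 ng nickel and 50 ng streptavidin beads for 90 min before AlphaScreen detection.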
# PNC assembly inh: inhibitors of perinucleolar compartment assembly | PC3M PTB-GFP, PNC prevalence imaging, 16 h; hits give low values | activity change (PNC), negative = inhibition, % at 10 µM | 3.1% of 140,000 active;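 active means readout at or below -70, meaning at least 70% loss of cells showing the perinucleolar compartment, a nuclear body marking cancer cells; inconclusive means readout between -30 and a set limit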;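 further: plate controls were DMSO wells for no effect and camptothecin positive control wells for full effect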
#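 Compounds are pinned in duplicate onto adhered PC3M cells stably expressing GFP-tagged PTB and incubated 16 h at 37 C. Cells are then fixed, nuclei stained with Hoechst, and PNC-positive cells counted.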
# HttQ103 aggreg: inhibitors of mutant huntingtin aggregate formation in PC12 cells; PC12 HttQ103-GFP aggregates, Acumen cytometry, 40 h; Potency, µM (top dose mostly 46.1 µM), without a hit: at the top dose activity change, negative = inhibition, actives largely listed as inhibitors; 1.1% of 220,000 active; further: potency means the concentration at half of the fitted maximal effect; on the % scale 0 is the no-effect control and ±100 the full control effect; nearly all actives have a fitted effect of over 60% in size
#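 Aggregate formation scored by laser-scanning cytometer (488 excitation, 500–530 emission) in lysed PC12 cells expressing Q103-GFP after 100 nM tebufenozide induction; library tested in dose series, with ATPLite reagent added in the multiplex.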
# HTT ATP protect: cytoprotection in Huntington HTT-Q103 PC12 cell model; PC12 HTT-Q103 induced, cytoprotection, ATP luminescence, 40 h; Potency, µM (series often up to 56.4 µM), for the others: cytoprotection (ATP increase), usual class: activators; 0.14% of 230,000 active; AID 1471; further: potency means the concentration at half of the fitted maximal effect; % of control where 0% means no effect; nearly all actives have a fitted effect of over 45% in size
#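 Readout: ATPlite luminescence (ATP level). Model: stable PC12, inducible Htt exon1 Q103-GFP. Inducer: tebufenozide, 100 nM final. Compounds: dose series. No G418 in medium.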
# HPGD block: blocks human HPGD enzyme activity | P15428 | purified HPGD, NADH fluorescence kinetic, PGE2 substrate | Potency, µM, for inactives: at the top dose activity change, negative = inhibition, hits mostly inhibitors | 4.3% of 150,000 active; active means well fitted inhibition curve with a large enough effect, not every such curve was filed as active; inconclusive means small, poorly fitted or top-dose-only effect, or another doubt; inactive means no such curve, though single readings can be large or run the other way; further: potency means the concentration at half of the fitted maximal effect; on the % scale 0 is the no-effect control and ±100 the full control effect
# Target sequence (P15428 whole entry, looked up): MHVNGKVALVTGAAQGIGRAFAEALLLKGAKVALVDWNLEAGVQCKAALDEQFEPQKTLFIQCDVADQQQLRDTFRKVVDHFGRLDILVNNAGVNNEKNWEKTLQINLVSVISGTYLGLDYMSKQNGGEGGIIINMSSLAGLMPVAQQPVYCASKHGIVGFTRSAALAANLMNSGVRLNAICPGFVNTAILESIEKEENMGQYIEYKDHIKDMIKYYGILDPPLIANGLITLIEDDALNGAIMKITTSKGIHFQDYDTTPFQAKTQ
#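 NADH formation kinetics: reaction with 30 uM PGE2 and 1 mM NAD+ (final), 20 nM enzyme, Tris-HCl pH 8 with Tween 20, after 15 min compound preincubation at room temperature. Fluorescence change, last versus first of five reads.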
# ALDH1A1 block: inhibitors of human aldehyde dehydrogenase 1A1; 7.3% of 220,000 active; P00352; Purified ALDH1A1, NADH fluorescence, propionaldehyde substrate; Potency, µM (titrated, usually from 75.3 µM), for the others: top-dose activity, negative = inhibition, most hits filed as inhibitors; active means well fitted inhibition curve with a large enough effect, not every such curve was filed as active; inconclusive means small, poorly fitted or top-dose-only effect, or another doubt; inactive means no such curve, though single readings can be large or run the other way;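 further: potency means the concentration at half of the fitted maximal effect; plate controls were no enzyme wells and a reference inhibitor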
# Target sequence (P00352 whole entry, looked up): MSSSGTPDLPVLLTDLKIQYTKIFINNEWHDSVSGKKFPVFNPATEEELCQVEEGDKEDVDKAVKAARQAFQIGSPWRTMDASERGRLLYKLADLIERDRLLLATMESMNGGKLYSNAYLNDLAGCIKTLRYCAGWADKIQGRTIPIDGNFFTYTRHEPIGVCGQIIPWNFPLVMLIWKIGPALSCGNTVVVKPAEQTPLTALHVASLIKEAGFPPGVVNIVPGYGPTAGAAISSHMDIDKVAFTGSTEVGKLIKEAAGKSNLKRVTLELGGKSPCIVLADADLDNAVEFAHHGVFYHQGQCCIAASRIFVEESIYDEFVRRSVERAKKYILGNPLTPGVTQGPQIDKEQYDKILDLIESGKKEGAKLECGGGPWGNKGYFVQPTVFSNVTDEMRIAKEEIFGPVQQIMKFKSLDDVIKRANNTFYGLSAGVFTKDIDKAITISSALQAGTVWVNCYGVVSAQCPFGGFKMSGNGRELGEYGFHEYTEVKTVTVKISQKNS
# Starred values were filed as active, the others as inactive; ? = inconclusive; . = not tested or not shown; ! = a repeat was not active; [ ] = remark or other dose. Unless noted, the call rests on the fitted dose curve; in most records, active means well fitted curve in the direction sought with a large enough effect; inconclusive means small, poorly fitted or top-dose-only effect, or another doubt; inactive means no such curve, though single readings can be large; an effect the other way counts as inactive or inconclusive.
SMILES,CBFb-RUNX1 inh,PNC assembly inh,HttQ103 aggreg,HTT ATP protect,HPGD block,ALDH1A1 block
COc1ccc(-c2csc(CCN3N=C(C)CC3=O)n2)cc1,-22.0%,.,-4.9%,-20.3%,.,2µM*
CCC(Sc1nnnn1-c1ccccc1)C(=O)NC(C)c1ccccc1 (stereo not drawn),11.7%,?,-7.4%,4.7%,-4.1%,?
Cc1ccc(/C=C/C(=O)N2CCN(S(=O)(=O)c3c(C)c(C)cc(C)c3C)CC2)o1,-15.0%,13.9,?,?,25.1µM*,14.1µM*
CC1S/C(=N/N=C/c2ccco2)N(Cc2ccccc2)C1=O (stereo not drawn),14.8%,.,14.2%[9.22 µM],2.9%[10 µM],.,10µM*
COc1ccccc1N1C(=O)S/C(=C\c2cc(C)n(C)c2C)C1=O,?,.,?,-33.6%,.,14.1µM*
COc1ccc(N2C(=O)CSC2c2cccs2)cc1 (stereo not drawn),-2.6%,-113.8*,13.2%,.,-5.4%,?
C[n+]1c2n(c3ccccc31)N=C(c1ccc(Br)cc1)CS2,-1.1%,43.0,31.6µM*,-11.9%[10 µM],-6.3%,17.8µM*
NNC(=O)c1cccc(COc2ccccc2Br)c1,-4.2%,30.2,-5.3%,-6.3%,-4.0%,3.55µM*
Cc1ccc2cc(C)c3nnc(SCC(=O)Nc4nc5c(s4)CCCC5)n3c2c1C,-12.0%,14.1,46.8%,-23.2%,-9.2%,-5.3%
Cc1ccc(Nc2nc(-c3sc(NC(=O)c4cccc(Cl)c4)nc3C)cs2)cc1,-9.6%,-13.9,-30.3%,-13.7%,-21.0%,15.8µM*
COCCn1c(=O)c(-c2cccc(C#N)c2)nc2cnc(N3CCN(C)CC3)nc21,.,.,.,-12.6%,.,?
C=CCc1cccc(/C=N/NC(=O)CNc2ccccc2OC)c1O,-15.0%,.,20µM*,-119.6%,.,-8.4%
Cc1ccc(Cn2ccc(NC(=O)c3cc(-c4ccc5c(c4)OCO5)on3)n2)cc1,13.7%,-3.4,4.0%,-6.6%,?,-3.0%
COC(=O)C1C[C@@H]2C3=C(C(=O)[C@@](C)(NC(=O)c4ccccc4)C3[C@H](C(=O)OC)C1)[C@H](C)n1c(=O)n(-c3ccccc3)c(=O)n12 (stereo partly drawn),13.9%,.,.,.,.,.
C=CC[n+]1ccc(/C=C2\C=Cc3cc(C)ccc3N2CC)c2ccccc21,?,.,2.24µM*,-188.5%,.,?
Cc1ccc(C(=O)CSc2n[nH]c(C)n2)cc1,1.6%,11.5,-1.6%,-16.1%[10 µM],?,?
CC(=O)Oc1oc(-c2ccccc2)nc1C=Nc1ccc(N(C)C)cc1,8.8%,.,7.5%[9.22 µM],8.8%[10 µM],.,0.562µM*
Cc1ccc(-n2nnnc2CCl)cc1,6.5%,.,-5.8%[9.22 µM],-3.3%[10 µM],.,22.4µM*
Cc1ccc(NC(=O)CSc2ncc3ccccn23)cc1C,-1.4%,.,13.7%,.,.,3.16µM*
Cl/C(=C\n1cncn1)c1ccc(Cl)cc1Cl,3.5%[21.7 µM],.,-27.4%,?,14.1µM*,?
COCCN1C(=O)C(CC(=O)Nc2ccccc2)SC1=Nc1ccc(OC)cc1 (stereo not drawn),-1.6%,1.8,-0.2%,11.3%,-6.0%,-7.4%
Cc1cc(C)cc(NS(=O)(=O)c2ccc3[nH]cc(C(=O)N4CCc5ccccc54)c(=O)c3c2)c1,-0.3%,-17.1,?,5.6%[10 µM],-25.7%,10µM*
C=CCn1c(N)c(C(=O)OCC)sc1=S,-1.0%,-28.2,-16.7%,-9.3%,-16.9%,-11.1%
CC1CCCN(C(=O)COc2ccc(Nc3ccccc3)cc2)C1 (stereo not drawn),-20.2%,.,-5.0%,-35.8%,.,28.2µM*
O=C(O)Cn1c(O)c(C=Nc2ccccc2)sc1=S,4.5%,15.7,-24.8%,-5.6%,?,28.2µM*!
SMILES,CBFb-RUNX1 inh,PNC assembly inh,HttQ103 aggreg,HTT ATP protect,HPGD block,ALDH1A1 block
COc1ccc(OC)c(-c2nnc3n2N=C(c2c(OC)cccc2OC)CS3)c1,-4.6%,.,.,.,.,.
CC(=O)[C@@]1(O)CC[C@H]2[C@H]3C[C@@H](C)C4=CC(=O)C=C[C@]4(C)[C@@]3(F)[C@@H](O)C[C@]21C,8.1%[21.7 µM],.,-8.6%[20.6 µM],-38.9%[17.1 µM],-1.5%,-5.7%[20.9 µM]
O=C(N[C@H]1CCCc2ccccc21)O[C@@H]1C(=O)c2cc(Br)ccc2O[C@H]1c1ccc2c(c1)OCO2,3.7%,.,.,-46.5%,-10.5%,?
c1coc(-c2nn3c(Cn4nnc5ccccc54)nnc3s2)c1,6.3%,4.3,4.4%,-7.6%[0.074 µM],10µM*,10µM*
Cn1c(-c2sc3cc(C(F)(F)F)cnc3c2-c2ccccn2)n[nH]c1=S,5.3%,.,-0.5%,-4.5%,.,35.5µM*
O=C(CN1CCC(NC(=O)c2ccccc2F)CC1)Nc1ccc2c(c1)OCCO2,-7.0%,.,16.6%[9.22 µM],-0.4%[10 µM],.,12.6µM*
CNc1nc(-c2c[nH]c3ccccc23)cs1,-2.3%,10.9,-11.6%[9.22 µM],-32.5%,-24.2%,7.08µM*
CCN(CC)CCCC(C)n1c(-c2ccccc2)nc2c(NCCO)nc(C)nc21 (stereo not drawn),8.4%,.,.,25.6%,?,?
C=CCn1c(NC(=O)CC)c(C(=O)OCC)sc1=S,-0.3%,1.4,11.0%[9.22 µM],20.1%,20µM*,?
COc1ccc(C2c3sc(=O)[nH]c3SCC2C(N)=O)cc1 (stereo not drawn),5.4%,.,21.2%[9.22 µM],-3.0%[10 µM],.,.
COc1ccc(CCN2C(=O)CC(NCc3ccc4c(c3)OCO4)C2=O)cc1OC (stereo not drawn),2.6%,-2.6,11.1%,10.9%[10 µM],-8.5%,25.1µM*
C=CCNC(=S)NC(=O)c1ccc(C)c(Br)c1,-6.9%,.,18.6%,-13.1%,.,15.7%
Cc1ccc(C(=O)NC2(C(F)(F)F)NC(=O)N(c3ccc(Cl)cc3)C2=O)cc1 (stereo not drawn),7.3%,-6.4,-9.1%,21.9%[10 µM],-7.7%,3.8%
O=C(O)Cn1c(SCc2cccc3ccccc23)nc2ccccc21,0.5%,93.8,-6.9%,-1.5%,25.1µM*,1.7%
O=[N+]([O-])c1ccc(N2CCN(C(=S)Nc3ccccc3)CC2)cc1,2.9%,.,-6.3%,1.3%,.,1.41µM*
Cc1noc(C)c1-c1ccc2ncnc(NCc3cccc(-c4ccccc4)c3)c2c1,7.9%,.,.,.,.,.
CCN1CCN(C(=O)Nc2ccccc2OC)CC1,1.7%,-7.6,-2.4%,-21.3%[10 µM],-0.8%,0.1%
CCCCC(O)(CCN1CCOCC1)c1ccc(Cl)cc1 (stereo not drawn),-7.7%,41.2,-8.4%,-1.2%,-0.7%,28.2µM*
CCn1c(O)c(C=Nc2ccccc2)sc1=S,-4.3%,.,0.9%,-43.6%,.,?
CC(=O)NS(=O)(=O)c1ccc(NC(=S)NC(=O)C(C)C)cc1,5.6%,-8.3,-0.4%[9.22 µM],-11.7%,-0.4%,3.8%
CCOC(=O)CCCSc1nnc(CCCCCN2C(=O)c3cccc4cccc(c34)C2=O)o1,-8.1%,-29.6,?,2.51µM*,?,?
